Source: PubChem BioAssay
Sampled rows, rich in hits. Any-hit rate of the full collection: about 3.2%.
Ecoli rRNA inh: inhibits bacterial ribosomal RNA function over humanized ribosomes. E. coli WT GFP vs humanized-ribosome RFP mutants, fluorescence, 24 h; active compounds read low; DMSO median 0, no signal -100. GFP signal change (wild-type ribosome), % (concentration not given with the values). hit rate 1.6% among 350,000;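 active = significant combined selectivity score with lowered wild-type GFP, culture density cut under 30%, mutant RFP and density less affected; inactive = any of these conditions unmet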
ERAP1 inh: ERAP1 (human) enzyme inhibition; Q9NZ08; recombinant ERAP1, Leu-AMC fluorescence, 60 min; inhibition, % at 10.7 µM; hit rate 0.15% among 340,000; AID 652197;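 active = mean replicate inhibition of at least 30%, or all replicates individually reaching that 30% level; inactive = mean below 30% and not every replicate reaching it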
Target sequence (Q9NZ08 whole entry, looked up): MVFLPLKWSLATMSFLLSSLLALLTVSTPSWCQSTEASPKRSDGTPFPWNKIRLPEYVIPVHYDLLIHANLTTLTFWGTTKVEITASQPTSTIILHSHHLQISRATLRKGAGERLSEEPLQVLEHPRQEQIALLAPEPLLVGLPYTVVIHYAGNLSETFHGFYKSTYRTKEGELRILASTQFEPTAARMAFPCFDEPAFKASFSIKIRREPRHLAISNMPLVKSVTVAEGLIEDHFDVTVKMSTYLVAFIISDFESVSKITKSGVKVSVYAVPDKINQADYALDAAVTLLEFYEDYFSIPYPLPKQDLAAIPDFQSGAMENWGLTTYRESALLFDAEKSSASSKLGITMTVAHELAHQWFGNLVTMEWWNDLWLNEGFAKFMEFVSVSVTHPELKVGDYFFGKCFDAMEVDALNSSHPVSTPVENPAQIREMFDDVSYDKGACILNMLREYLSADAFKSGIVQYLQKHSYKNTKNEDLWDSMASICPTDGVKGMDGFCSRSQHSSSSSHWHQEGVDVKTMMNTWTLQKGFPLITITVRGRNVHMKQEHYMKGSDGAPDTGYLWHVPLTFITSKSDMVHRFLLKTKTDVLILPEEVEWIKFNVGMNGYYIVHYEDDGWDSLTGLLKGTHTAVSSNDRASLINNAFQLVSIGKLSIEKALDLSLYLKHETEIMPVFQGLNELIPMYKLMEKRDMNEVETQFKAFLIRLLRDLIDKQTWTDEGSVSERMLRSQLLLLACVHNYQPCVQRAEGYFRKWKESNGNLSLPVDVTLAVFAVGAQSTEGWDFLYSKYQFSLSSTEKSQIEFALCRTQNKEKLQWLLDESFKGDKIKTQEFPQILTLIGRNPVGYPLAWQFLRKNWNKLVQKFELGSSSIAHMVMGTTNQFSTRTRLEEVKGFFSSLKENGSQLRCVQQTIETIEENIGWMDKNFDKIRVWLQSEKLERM
INS-1E GSIS act: GLuc luminescence reporter in INS-1E cells, primary screen for activators of glucose-dependent secretion of insulin; INS-1E GLuc reporter insulin secretion, 2-3 h; activation, % at 16.6 µM; hit rate 0.61% among 370,000; AID 743287;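 active = lowest replicate activation of at least 40%, so every replicate reaches that level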
DENV2 CPE rescue: inhibitors of DENV2 cytopathic effect | DENV2-infected cells, cytopathic effect rescue, plate reader | CPE inhibition, % at 9.99 µM | hit rate 1.7% among 350,000 | AID 651640; in the data active = CPE inhibition above about 20%, passing the limit was not always enough; inconclusive = no clear call, values can overlap the other calls; tested in BHK-21 cells
CaV13 FRET inh: Disruptors of the CACNA1D IQ motif to Ca2+-dependent inactivation inhibitor domain association, primary screening, Förster resonance energy transfer in intact living …; HEK cells, CFP/YFP FRET ICDI-IQ, plate reader, 10 min; percent FRET-ratio fall versus neutral wells; hit rate 0.098% among 340,000; inhibition, % at 12.3 µM;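 active = mean replicate inhibition of at least 30% and at least 1% of replicates passing that level; inconclusive = only one of the two criteria is met; inactive = neither criterion is met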
PGC1a acetyl inh: modulators of PGC1a acetylation. U2OS PGC1a acetylation, AlphaScreen anti-acetyl-lysine; with virally co-expressed GCN5 acetyltransferase. inhibition, % at 15.6 µM. hit rate 0.17% among 350,000;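 active = every replicate shows inhibition of at least 40%; inconclusive = mean inhibition at least 40% but some replicate below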
Of the large screens only hits and unclear results are named; the others gave an inactive call; ! = repeats disagree.

CC(C)NC(=O)N(C)C[C@H]1Oc2ccc(NC(=O)CCC(F)(F)F)cc2C(=O)N([C@H](C)CO)C[C@H]1C	DENV2 CPE rescue 71.5 (no result: CaV13 FRET inh)
COc1ccc2c3c([nH]c2c1)[C@@H](CO)N(C(C)=O)CC31CCN(C(=O)Nc2c(C)noc2C)CC1	DENV2 CPE rescue 21 (no result: CaV13 FRET inh)
CCNC(=O)C[C@@H]1CC[C@H](NC(=O)C2CCC2)[C@H](CO)O1	none (no result: CaV13 FRET inh)
COC(=O)c1nn(-c2ccc(OC)cc2)c(=O)cc1O	none (no result: PGC1a acetyl inh)
COc1ccc(/C=C2\C(=O)NCC(=O)N2C)cc1	ERAP1 inh 86.2
CCc1nnc(NC(=O)CSc2nnc(COc3cccc(C)c3)o2)s1	none (no result: Ecoli rRNA inh, ERAP1 inh, DENV2 CPE rescue)
CCCCCCCCCCOC(=O)Cn1c(COc2ccc(Cl)cc2)[n+](C)c2ccccc21	ERAP1 inh 34.5, INS-1E GSIS act 206.6 (no result: PGC1a acetyl inh)
Cc1ccc2oc(-c3cccc(N)c3)nc2c1	Ecoli rRNA inh -23 (no result: DENV2 CPE rescue)
C[C@@H](NC(=O)C[C@H]1CC[C@@H]2[C@H](COC[C@H](O)CN2C(=O)Nc2cc(Cl)cc(Cl)c2)O1)c1ccccc1	none (no result: CaV13 FRET inh)
CCOC(=O)CCCCCC(=O)Nc1ccc2c(c1)CC(=O)N([C@@H](C)CO)C[C@H](C)[C@@H](CN(C)C(=O)Nc1ccc3c(c1)OCO3)O2	DENV2 CPE rescue 45.9
CCCCCC(O)CCCC(=O)O (stereo unspecified)	none (no result: Ecoli rRNA inh)
C[C@H]1CN([C@@H](C)CO)C(=O)c2cc(NC(=O)CCCCCC(=O)Nc3ccccc3N)ccc2O[C@H]1CN(C)CC1CCCCC1	none (no result: CaV13 FRET inh)
CCN(CC)C(=O)CSc1nc2c(sc(=S)n2-c2ccc(C)cc2C)c(=O)[nH]1	Ecoli rRNA inh -27.4
O=C(CNC(=O)c1ccc(F)cc1)N/N=C/c1cc(Br)ccc1OC(=O)/C=C/c1ccco1	Ecoli rRNA inh -27.8
Cc1ccc(F)cc1C(=O)N1CCCCC1c1cc(C(=O)NC(C)C)no1 (stereo unspecified)	DENV2 CPE rescue 56.1
COc1cc2c(cc1OC)CN(C(=O)c1sc(-c3cnccn3)nc1C)CC2	none
COC(=O)N1CCCCC1c1cc(C(=O)Nc2ccccc2Cl)no1 (stereo unspecified)	DENV2 CPE rescue 27.8
O=C(CS(=O)(=O)c1ccccc1)N1CCN(c2ccccc2)CC1	DENV2 CPE rescue 103 (no result: CaV13 FRET inh)
Cc1[nH]c2ccccc2c1/C=N/Nc1nc2ccccc2[nH]1	Ecoli rRNA inh -47 (no result: INS-1E GSIS act)
CO[C@@H]1CN(C)C(=O)c2ccc(NC(=O)Nc3cc(F)ccc3F)cc2OC[C@H](C)N(C(=O)c2ccccn2)C[C@H]1C	DENV2 CPE rescue 26 (no result: CaV13 FRET inh)
CN(C)C(=O)C[C@@H]1CC[C@H]2[C@@H](COC[C@@H](O)CN2C(=O)C2CC2)O1	DENV2 CPE rescue inconclusive (no result: CaV13 FRET inh)
C[C@H]1CN([C@@H](C)CO)C(=O)c2cc(NC(=O)Cn3cnnn3)ccc2O[C@H]1CN(C)Cc1ccccc1	none (no result: CaV13 FRET inh, PGC1a acetyl inh)
O=C(Nc1ccccc1Cl)c1cc(C2CCCCN2C(=O)C2CCCCC2)on1 (stereo unspecified)	none
C[C@@H]1CN([C@H](C)CO)C(=O)c2cc(NC(=O)Nc3ccc(F)cc3)ccc2O[C@@H](C)CCCCO[C@@H]1CN(C)Cc1ccc2c(c1)OCO2	DENV2 CPE rescue 23.2 (no result: CaV13 FRET inh)
O=C(Nc1ccc2ccccc2c1)[C@@H]1C[C@H]1[C@@H](NP(=O)(c1ccccc1)c1ccccc1)c1ccccc1	DENV2 CPE rescue 40.3 (no result: ERAP1 inh, PGC1a acetyl inh)
OC[C@H]1[C@H](c2ccc(-c3ccc(F)cc3)cc2)[C@H]2CN(Cc3ccccn3)CCCCN21	none (no result: CaV13 FRET inh)
CCc1cc2ccc(OC)cc2nc1SCC(=O)NNC(=O)c1ccco1	none
COC(=O)C[C@@H]1C[C@H]2c3cc(NC(=O)CC4CC4)ccc3O[C@H]2[C@@H](CO)O1	DENV2 CPE rescue 24.2!
CCCC(=O)OCCNc1cc(Sc2nc3ccccc3[nH]2)c2nonc2c1[N+](=O)[O-]	INS-1E GSIS act 76 (no result: Ecoli rRNA inh, ERAP1 inh, DENV2 CPE rescue)
O=C(Nc1ccccc1F)N1CCCCN2[C@H](C1)[C@@H](c1ccc(C3=CCCC3)cc1)[C@@H]2CO	none (no result: CaV13 FRET inh)
CN1C(=O)c2cc(NC(=O)c3ccccc3)ccc2OC[C@H]2O[C@@H](CC(=O)NC3CCCC3)CC[C@@H]21	none (no result: CaV13 FRET inh)
COc1ccc(-c2c(C(=O)c3ccccc3)[nH]c(N)c2C(=O)NCCc2c[nH]c3ccccc23)cc1	DENV2 CPE rescue 31.2 (no result: Ecoli rRNA inh, PGC1a acetyl inh)
O=C(NNC(=S)NC(=O)c1ccccc1[N+](=O)[O-])c1ccccc1[N+](=O)[O-]	Ecoli rRNA inh -26 (no result: DENV2 CPE rescue)
Cc1ccc(-c2ccc(C3[C@H]4CNC[C@@H]3N4Cc3nccs3)cc2)cc1 (stereo partly specified)	none (no result: ERAP1 inh, CaV13 FRET inh, PGC1a acetyl inh)
O=C(CCCN1C(=O)/C(=C\c2cccs2)SC1=S)Nc1cccnc1	DENV2 CPE rescue 30 (no result: INS-1E GSIS act)
C[C@@H]1CCCCO[C@H](CN(C)Cc2ccncc2)[C@@H](C)CN([C@H](C)CO)C(=O)c2cc(NC(=O)Nc3ccccc3)ccc2O1	none (no result: CaV13 FRET inh)
O=[N+]([O-])c1ccccc1/C=C/CN1CCN(Cc2ccc3c(c2)OCO3)CC1	DENV2 CPE rescue 47
Cc1ccc(C)c(NS(=O)(=O)c2cc(C(=O)NCc3ccncc3)ccc2C)c1	DENV2 CPE rescue 98
C[C@H]1CN([C@@H](C)CO)C(=O)Cc2cc(NC(=O)Nc3ccc4c(c3)OCO4)ccc2O[C@H]1CN(C)C(=O)Nc1ccccc1	none (no result: ERAP1 inh, CaV13 FRET inh)
COc1ccc(S(=O)(=O)N(C)C[C@@H]2Oc3ccc(NC(=O)Cc4cn(C)c5ccccc45)cc3CC(=O)N([C@H](C)CO)C[C@H]2C)cc1	none (no result: CaV13 FRET inh)
COCCNC(=O)C[C@@H]1CC[C@@H]2[C@H](COC[C@@H](O)CN2C(=O)Nc2ccc3c(c2)OCO3)O1	none (no result: CaV13 FRET inh)
C[C@@H]1CN([C@H](C)CO)C(=O)c2cc(NC(=O)Nc3ccc(F)cc3)ccc2O[C@H]1CN(C)C(=O)Nc1ccc(F)cc1	none (no result: CaV13 FRET inh)
COc1ccc(CNC(=O)CCS(=O)(=O)c2ccc3c(c2)NC(=O)C(C)S3)cc1 (stereo unspecified)	none (no result: PGC1a acetyl inh)
CCOC(=O)C1(C)C=C(Nc2ccc(OC)cc2)C(=O)N1c1ccc(OC)cc1 (stereo unspecified)	INS-1E GSIS act 59.1 (no result: Ecoli rRNA inh, ERAP1 inh, DENV2 CPE rescue)
O=C(Nc1cccc2cccnc12)c1ccccc1Br	Ecoli rRNA inh -25 (no result: PGC1a acetyl inh)
C[C@@H]1CN([C@H](C)CO)C(=O)Cc2cc(NC(=O)CCCCCC(=O)Nc3ccccc3N)ccc2O[C@@H]1CN(C)Cc1ccc2c(c1)OCO2	none (no result: CaV13 FRET inh)
COc1ccc2c3c([nH]c2c1)[C@H](CO)N(C(=O)CN(C)C)CC31CN(Cc2ccccc2Cl)C1	DENV2 CPE rescue 33 (no result: ERAP1 inh, CaV13 FRET inh)
COc1c(OC2OC(C(=O)O)C(O)C(O)C2O)cc(O)c2c(=O)cc(-c3ccccc3)oc12 (stereo unspecified)	DENV2 CPE rescue 25 (no result: ERAP1 inh)
Cc1cccc(C)c1Nc1ncnc2ccccc12	Ecoli rRNA inh -34
COc1cccc(-c2ccc3c(c2)[C@H]2[C@H](CCN2C(=O)Nc2ccccc2OC)[C@H](CO)N3C)c1	none (no result: CaV13 FRET inh)
O=C1Nc2ccccc2N(C(=O)c2ccc3ccccc3c2)C1c1nc2ccccc2[nH]1 (stereo unspecified)	INS-1E GSIS act 120.9 (no result: PGC1a acetyl inh)
